Assay results taken from ChEMBL document CHEMBL1961873, “Compounds: GSK PKIS; Assays: Nanosyn kinase panel” (2012).

What was measured:
[1] = target: High affinity nerve growth factor receptor (Homo sapiens) (UniProt P04629); conditions: at 1 µM;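 note: each value is the mean percent inhibition of TRKA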
[2] = target: BDNF/NT-3 growth factors receptor (Homo sapiens) (UniProt Q16620); conditions: at 0.1 µM
[3] = target: BDNF/NT-3 growth factors receptor (Homo sapiens) (UniProt Q16620); conditions: at 1 µM
[4] = target: NT-3 growth factor receptor (Homo sapiens) (UniProt Q16288); conditions: at 0.1 µM
[5] = target: NT-3 growth factor receptor (Homo sapiens) (UniProt Q16288); conditions: at 1 µM
[6] = target: T1, Tyrosine-protein kinase TXK (Homo sapiens) (UniProt P42681); conditions: at 0.1 µM
T1 sequence (whole entry): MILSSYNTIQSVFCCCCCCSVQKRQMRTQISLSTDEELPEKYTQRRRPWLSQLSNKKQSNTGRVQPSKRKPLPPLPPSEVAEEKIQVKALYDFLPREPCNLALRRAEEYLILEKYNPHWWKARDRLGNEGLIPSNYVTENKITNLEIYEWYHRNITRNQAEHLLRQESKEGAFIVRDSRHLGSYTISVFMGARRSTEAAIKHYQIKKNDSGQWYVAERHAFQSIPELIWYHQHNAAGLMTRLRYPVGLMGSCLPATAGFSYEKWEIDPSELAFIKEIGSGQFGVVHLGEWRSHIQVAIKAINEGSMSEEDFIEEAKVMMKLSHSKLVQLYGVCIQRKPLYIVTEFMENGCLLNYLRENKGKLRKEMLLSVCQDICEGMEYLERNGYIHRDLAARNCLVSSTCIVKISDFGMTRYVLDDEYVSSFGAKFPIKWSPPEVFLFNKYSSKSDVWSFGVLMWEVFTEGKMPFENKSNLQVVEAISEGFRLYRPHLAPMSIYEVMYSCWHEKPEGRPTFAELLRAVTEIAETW

[7] = target: T1, Tyrosine-protein kinase TXK (Homo sapiens); conditions: at 1 µM
[8] = target: Non-receptor tyrosine-protein kinase TYK2 (Homo sapiens) (UniProt P29597); conditions: at 0.1 µM;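 note: each value is a mean of the inhibition readings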
[9] = target: T2, Dual specificity protein kinase TTK (Homo sapiens) (UniProt P33981); conditions: at 1 µM;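 note: reported figures are mean TTK inhibition at 1 µM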
T2 sequence (whole entry): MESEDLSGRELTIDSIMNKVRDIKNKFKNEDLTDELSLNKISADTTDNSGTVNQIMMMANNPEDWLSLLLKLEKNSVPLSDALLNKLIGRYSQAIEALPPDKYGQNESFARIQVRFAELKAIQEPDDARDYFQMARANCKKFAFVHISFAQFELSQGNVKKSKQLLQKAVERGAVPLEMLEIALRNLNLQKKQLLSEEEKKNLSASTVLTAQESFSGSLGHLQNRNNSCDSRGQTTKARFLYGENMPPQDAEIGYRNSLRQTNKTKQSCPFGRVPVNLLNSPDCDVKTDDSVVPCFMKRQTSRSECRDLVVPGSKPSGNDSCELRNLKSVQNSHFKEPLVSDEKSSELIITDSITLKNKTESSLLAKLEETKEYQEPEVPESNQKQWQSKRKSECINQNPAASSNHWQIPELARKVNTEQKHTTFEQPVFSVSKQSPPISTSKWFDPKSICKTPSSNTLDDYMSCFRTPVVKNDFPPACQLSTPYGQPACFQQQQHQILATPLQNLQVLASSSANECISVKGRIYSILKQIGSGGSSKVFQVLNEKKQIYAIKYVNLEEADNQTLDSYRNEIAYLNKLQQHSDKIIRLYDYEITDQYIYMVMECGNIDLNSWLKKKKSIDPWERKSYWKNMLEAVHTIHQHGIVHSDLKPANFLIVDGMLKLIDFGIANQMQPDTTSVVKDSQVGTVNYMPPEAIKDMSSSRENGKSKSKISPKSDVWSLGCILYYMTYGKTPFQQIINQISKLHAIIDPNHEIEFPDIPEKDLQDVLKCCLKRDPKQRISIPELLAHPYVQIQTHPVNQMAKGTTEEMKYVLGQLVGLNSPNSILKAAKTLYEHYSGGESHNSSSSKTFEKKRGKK

[10] = target: T3, Aurora kinase A (Homo sapiens) (UniProt O14965); conditions: at 0.1 µM
T3 sequence (whole entry): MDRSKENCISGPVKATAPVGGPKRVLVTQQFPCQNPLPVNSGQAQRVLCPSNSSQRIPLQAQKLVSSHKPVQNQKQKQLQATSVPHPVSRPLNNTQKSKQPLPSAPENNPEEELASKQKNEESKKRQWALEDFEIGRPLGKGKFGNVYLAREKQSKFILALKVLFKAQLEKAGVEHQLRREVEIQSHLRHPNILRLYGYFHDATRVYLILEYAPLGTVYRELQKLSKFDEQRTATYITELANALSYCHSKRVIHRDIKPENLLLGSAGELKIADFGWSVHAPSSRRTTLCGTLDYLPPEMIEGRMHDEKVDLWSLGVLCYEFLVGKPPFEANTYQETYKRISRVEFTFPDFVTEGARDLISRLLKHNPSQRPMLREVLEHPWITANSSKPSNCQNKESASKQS

[11] = target: T3, Aurora kinase A (Homo sapiens); conditions: at 1 µM
[12] = target: Aurora kinase B (Homo sapiens) (UniProt Q96GD4); conditions: at 0.1 µM
[13] = target: Aurora kinase B (Homo sapiens) (UniProt Q96GD4); conditions: at 1 µM
[14] = target: T4, Aurora kinase C (Homo sapiens) (UniProt Q9UQB9); conditions: at 0.1 µM
T4 sequence (whole entry): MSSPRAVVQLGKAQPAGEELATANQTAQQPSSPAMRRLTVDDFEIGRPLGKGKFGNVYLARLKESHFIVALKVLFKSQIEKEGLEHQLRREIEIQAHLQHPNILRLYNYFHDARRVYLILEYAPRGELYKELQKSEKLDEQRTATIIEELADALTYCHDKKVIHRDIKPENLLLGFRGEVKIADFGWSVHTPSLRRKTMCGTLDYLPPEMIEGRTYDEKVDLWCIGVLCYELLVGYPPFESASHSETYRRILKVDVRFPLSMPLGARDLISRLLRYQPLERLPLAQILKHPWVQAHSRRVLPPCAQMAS

[15] = target: T4, Aurora kinase C (Homo sapiens); conditions: at 1 µM
[16] = target: Serine/threonine-protein kinase 10 (Homo sapiens) (UniProt O94804); conditions: at 0.1 µM
[17] = target: Serine/threonine-protein kinase 10 (Homo sapiens) (UniProt O94804); conditions: at 1 µM
[18] = target: T5, Mitogen-activated protein kinase kinase kinase kinase 2 (Homo sapiens) (UniProt Q12851); conditions: at 0.1 µM
T5 sequence (whole entry): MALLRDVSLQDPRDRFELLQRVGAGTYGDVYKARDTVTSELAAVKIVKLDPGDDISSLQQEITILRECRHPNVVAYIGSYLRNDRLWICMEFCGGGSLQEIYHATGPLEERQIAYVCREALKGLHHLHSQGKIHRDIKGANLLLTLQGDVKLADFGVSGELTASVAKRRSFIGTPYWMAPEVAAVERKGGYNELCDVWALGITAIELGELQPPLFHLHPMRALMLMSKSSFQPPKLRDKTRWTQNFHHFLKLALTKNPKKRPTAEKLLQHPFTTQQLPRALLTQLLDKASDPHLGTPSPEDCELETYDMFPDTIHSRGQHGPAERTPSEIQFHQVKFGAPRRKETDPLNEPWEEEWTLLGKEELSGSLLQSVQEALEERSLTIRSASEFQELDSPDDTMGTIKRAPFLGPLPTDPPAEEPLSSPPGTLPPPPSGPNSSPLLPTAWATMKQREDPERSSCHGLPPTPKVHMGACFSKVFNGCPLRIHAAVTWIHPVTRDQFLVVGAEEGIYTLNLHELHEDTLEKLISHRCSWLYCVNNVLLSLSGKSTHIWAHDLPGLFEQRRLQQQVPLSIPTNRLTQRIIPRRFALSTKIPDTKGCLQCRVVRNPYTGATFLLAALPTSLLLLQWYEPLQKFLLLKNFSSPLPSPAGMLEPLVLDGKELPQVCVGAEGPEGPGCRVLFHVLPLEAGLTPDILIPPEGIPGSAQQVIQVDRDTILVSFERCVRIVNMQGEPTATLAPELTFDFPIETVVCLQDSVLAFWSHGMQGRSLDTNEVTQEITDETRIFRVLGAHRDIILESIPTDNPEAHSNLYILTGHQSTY

[19] = target: T5, Mitogen-activated protein kinase kinase kinase kinase 2 (Homo sapiens); conditions: at 1 µM
[20] = target: Mitogen-activated protein kinase kinase kinase kinase 4 (Homo sapiens) (UniProt O95819); conditions: at 0.1 µM
Mitogen-activated protein kinase kinase kinase kinase 4 (Homo sapiens), sequence (O95819 2-1239 limits assumed): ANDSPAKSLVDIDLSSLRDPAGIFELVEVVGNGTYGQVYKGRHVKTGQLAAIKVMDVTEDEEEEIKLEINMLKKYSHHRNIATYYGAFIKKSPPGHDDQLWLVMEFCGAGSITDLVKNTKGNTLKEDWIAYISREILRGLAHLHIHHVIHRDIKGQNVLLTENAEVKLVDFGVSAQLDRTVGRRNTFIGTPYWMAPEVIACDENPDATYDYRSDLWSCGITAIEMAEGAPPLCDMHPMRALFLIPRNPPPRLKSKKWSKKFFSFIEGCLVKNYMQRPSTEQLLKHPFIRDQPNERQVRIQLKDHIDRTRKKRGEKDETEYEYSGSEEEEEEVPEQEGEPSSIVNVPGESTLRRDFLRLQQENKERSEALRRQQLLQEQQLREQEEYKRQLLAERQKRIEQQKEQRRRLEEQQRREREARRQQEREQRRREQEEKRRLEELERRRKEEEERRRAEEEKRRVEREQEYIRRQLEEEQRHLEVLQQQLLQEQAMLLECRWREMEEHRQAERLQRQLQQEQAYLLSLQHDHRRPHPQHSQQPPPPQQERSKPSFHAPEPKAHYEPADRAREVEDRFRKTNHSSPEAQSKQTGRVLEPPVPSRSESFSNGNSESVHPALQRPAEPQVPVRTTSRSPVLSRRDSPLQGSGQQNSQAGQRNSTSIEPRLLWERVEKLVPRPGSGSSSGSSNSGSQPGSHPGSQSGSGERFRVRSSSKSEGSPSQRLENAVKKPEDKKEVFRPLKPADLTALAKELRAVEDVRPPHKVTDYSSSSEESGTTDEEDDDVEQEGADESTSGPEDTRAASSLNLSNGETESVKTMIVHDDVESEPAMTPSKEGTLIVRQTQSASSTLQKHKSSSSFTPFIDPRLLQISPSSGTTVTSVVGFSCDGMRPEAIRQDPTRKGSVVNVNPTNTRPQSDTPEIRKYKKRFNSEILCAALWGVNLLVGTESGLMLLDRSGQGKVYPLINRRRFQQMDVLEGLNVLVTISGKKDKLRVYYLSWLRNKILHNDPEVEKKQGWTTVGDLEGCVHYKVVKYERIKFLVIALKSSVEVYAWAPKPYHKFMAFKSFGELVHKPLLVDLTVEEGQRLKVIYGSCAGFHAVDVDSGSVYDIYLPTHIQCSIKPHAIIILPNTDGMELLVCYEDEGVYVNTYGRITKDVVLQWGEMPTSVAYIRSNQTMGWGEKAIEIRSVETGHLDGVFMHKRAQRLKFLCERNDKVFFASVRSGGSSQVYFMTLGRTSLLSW

Aurora kinase B (Homo sapiens), sequence (Q96GD4 whole entry): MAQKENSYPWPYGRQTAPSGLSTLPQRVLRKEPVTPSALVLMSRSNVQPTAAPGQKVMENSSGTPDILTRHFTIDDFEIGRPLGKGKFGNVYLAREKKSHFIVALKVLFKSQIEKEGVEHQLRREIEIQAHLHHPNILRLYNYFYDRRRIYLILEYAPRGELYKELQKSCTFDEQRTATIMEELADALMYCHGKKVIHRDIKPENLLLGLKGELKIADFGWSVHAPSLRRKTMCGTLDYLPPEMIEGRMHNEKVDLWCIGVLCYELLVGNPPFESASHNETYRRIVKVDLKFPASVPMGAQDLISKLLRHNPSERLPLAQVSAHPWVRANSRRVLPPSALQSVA
BDNF/NT-3 growth factors receptor (Homo sapiens), sequence (Q16620 32-822 limits assumed): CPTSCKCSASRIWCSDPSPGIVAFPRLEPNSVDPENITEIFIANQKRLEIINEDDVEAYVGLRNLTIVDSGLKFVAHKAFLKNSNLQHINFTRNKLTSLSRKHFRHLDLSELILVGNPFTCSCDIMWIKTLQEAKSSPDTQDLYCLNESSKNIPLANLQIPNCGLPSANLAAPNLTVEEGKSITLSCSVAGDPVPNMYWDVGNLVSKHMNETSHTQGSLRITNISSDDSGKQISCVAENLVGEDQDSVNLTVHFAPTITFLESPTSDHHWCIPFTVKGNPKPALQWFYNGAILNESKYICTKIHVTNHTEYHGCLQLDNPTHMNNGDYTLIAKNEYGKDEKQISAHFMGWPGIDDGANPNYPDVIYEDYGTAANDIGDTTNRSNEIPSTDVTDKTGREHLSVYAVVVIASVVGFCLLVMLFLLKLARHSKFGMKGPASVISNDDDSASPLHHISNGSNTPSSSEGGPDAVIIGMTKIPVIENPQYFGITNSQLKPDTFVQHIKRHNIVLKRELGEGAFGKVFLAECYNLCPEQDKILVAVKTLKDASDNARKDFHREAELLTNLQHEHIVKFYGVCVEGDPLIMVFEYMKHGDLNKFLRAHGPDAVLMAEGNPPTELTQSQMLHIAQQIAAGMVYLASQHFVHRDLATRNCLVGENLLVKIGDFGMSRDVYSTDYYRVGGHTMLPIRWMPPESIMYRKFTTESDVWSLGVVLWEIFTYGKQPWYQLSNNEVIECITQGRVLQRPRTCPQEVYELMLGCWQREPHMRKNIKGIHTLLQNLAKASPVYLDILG
Non-receptor tyrosine-protein kinase TYK2 (Homo sapiens), sequence (P29597 whole entry): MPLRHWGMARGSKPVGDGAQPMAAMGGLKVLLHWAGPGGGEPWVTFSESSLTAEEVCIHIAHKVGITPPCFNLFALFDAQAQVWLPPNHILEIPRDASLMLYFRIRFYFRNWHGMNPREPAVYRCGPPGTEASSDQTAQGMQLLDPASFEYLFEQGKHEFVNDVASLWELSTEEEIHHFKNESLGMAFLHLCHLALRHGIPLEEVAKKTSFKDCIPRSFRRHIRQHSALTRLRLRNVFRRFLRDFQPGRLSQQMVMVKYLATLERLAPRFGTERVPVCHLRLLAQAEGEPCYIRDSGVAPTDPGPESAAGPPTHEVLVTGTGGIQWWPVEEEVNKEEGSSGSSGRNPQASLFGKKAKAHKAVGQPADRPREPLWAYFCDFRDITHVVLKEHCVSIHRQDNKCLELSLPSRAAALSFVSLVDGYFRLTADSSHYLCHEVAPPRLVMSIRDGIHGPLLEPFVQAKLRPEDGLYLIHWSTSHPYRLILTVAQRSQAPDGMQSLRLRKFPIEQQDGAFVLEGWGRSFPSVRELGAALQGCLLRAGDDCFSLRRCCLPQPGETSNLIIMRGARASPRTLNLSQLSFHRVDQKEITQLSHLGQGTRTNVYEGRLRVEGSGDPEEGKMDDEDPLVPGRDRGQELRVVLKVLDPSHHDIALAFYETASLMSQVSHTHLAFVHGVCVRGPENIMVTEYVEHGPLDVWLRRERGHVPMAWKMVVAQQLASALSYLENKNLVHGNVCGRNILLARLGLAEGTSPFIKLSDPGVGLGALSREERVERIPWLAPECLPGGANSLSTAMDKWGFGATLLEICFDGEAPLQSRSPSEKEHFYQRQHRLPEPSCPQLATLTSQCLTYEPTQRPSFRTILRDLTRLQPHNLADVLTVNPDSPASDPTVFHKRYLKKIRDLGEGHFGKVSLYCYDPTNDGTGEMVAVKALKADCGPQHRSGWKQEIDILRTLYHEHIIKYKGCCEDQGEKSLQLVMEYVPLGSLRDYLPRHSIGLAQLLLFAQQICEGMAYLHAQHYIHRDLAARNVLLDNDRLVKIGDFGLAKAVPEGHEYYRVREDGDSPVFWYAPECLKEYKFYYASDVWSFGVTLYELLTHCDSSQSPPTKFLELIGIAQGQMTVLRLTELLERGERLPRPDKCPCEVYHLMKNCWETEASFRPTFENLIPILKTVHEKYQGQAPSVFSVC
Serine/threonine-protein kinase 10 (Homo sapiens), sequence (O94804 whole entry, looked up): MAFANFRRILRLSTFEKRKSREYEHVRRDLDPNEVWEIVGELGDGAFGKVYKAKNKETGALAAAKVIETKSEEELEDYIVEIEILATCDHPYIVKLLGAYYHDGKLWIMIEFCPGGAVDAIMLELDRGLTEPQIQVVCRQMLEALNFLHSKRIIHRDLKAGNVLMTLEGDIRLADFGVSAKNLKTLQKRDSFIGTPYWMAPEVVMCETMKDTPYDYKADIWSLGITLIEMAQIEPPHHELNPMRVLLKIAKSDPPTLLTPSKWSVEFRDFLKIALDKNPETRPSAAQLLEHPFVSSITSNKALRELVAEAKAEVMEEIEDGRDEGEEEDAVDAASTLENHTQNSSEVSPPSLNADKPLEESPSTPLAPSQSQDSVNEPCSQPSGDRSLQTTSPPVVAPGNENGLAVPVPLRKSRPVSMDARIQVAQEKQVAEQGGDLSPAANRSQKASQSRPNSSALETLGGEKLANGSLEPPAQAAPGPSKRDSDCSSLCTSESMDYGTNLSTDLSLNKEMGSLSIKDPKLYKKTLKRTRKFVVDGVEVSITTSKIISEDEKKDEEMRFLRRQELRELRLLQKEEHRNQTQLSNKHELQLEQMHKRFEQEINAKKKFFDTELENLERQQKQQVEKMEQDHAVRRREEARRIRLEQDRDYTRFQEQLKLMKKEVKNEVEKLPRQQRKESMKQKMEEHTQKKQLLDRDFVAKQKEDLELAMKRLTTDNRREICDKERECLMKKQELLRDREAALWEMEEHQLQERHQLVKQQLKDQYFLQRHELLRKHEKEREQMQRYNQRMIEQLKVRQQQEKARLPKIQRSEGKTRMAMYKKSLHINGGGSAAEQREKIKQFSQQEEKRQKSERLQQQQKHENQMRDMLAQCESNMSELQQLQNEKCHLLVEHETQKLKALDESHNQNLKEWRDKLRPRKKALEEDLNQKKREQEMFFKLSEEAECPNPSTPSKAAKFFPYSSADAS

SMILES | inhibition [1] [%] | inhibition [2] [%] | inhibition [3] [%] | inhibition [4] [%] | inhibition [5] [%] | inhibition [6] [%] | inhibition [7] [%] | inhibition [8] [%] | inhibition [9] [%] | inhibition [10] [%] | inhibition [11] [%] | inhibition [12] [%] | inhibition [13] [%] | inhibition [14] [%] | inhibition [15] [%] | inhibition [16] [%] | inhibition [17] [%] | inhibition [18] [%] | inhibition [19] [%] | inhibition [20] [%]
Cc1ccc(Nc2ccnc(Nc3cccc(C(N)=O)c3)n2)cc1O | 6.07 | 4.59 | 21.6 | 3.13 | 11.5 | 10.1 | 43.7 | -1.77 | 16.3 | 14.3 | 73.4 | 6.44 | 42.6 | 8.25 | 85.4 | 7.05 | 38.9 | 2.07 | 8.97 | 6.53
CCn1c(-c2nonc2N)nc2c(C#CC(C)(C)O)nc(OCCNC)cc21 | 6.23 | 3.15 | 3.59 | 1.5 | 2.5 | 3.81 | 2.46 | -0.47 | 9.85 | 1.75 | 4.63 | 2.66 | 5.49 | -0.74 | 3.76 | 5.14 | 8.89 | 0.49 | 3.15 | 3.57
Nc1nccc(C#Cc2cncnc2Nc2ccc(OCc3cccc(F)c3)c(Cl)c2)n1 | 9.29 | 3.48 | 11.3 | 2.67 | 9.94 | 3.85 | 8.58 | -3.29 | 14.2 | 1.06 | 15.2 | 5.2 | 13.2 | 3.04 | 10.1 | 5.76 | 11.4 | 1.38 | -0.42 | 6.33
COC(=O)c1ccc2c(c1)C(=Cc1cc(Br)c(O)c(Br)c1)C(=O)N2 | 6.54 | 3.26 | 8.43 | 2.35 | 12.1 | 6.42 | 12.3 | 5.83 | 25.2 | 30.8 | 80.4 | 2.96 | 8.43 | -0.01 | 15.2 | 6.1 | 10.6 | 1.53 | 4.06 | 45.5
O=C1Nc2ccccc2/C1=C/Nc1ccc2[nH]c(=O)[nH]c2c1 | 53.9 | 26.2 | 72.7 | 26.2 | 74.2 | 6.68 | 7.08 | -6.64 | 38.8 | 6.9 | 52 | 10.8 | 44.7 | 9.06 | 81.9 | 8.73 | 17 | 1.3 | 15.2 | 25.3
NS(=O)(=O)c1cccc(Nc2cc(-c3ccc(F)cc3)n[nH]2)c1 | 19.2 | 4.73 | 26.1 | 6.62 | 27.9 | 3.74 | 3.31 | -3.9 |  | 1.29 | 8.81 | 3.89 | 3.74 | 0.7 | 0.46 | 4.31 | 16.5 | 1.41 | 4.93 | 16.9
COc1cccc(-n2ncc3c(N/N=C/c4ccc(S(C)(=O)=O)cc4)ncnc32)c1 | 5.3 | 6.69 | 19.3 | 6.62 | 22.3 | 0.02 | 12.4 | -0.06 |  | 6.42 | 28.4 | 9.58 | 42.4 | 0.72 | 12.2 | 6.63 | 16.3 | 0.47 | 0.9 | 16.2
Cc1cc(Cl)cc2c1NC(=O)C2=NNc1ccc(S(N)(=O)=O)cc1 | 2.26 | 1.15 | 4.46 | 1.2 | 3.59 | 2.77 | 3.71 | -5.56 | 9.15 | 1.75 | 4.36 | 4.55 | 6.64 | 2.52 | -3.99 | 1.5 | 7.34 | 1 | 0.54 | 12.7
CC(C)c1ccc2c(c1)NC(=O)/C2=N/Nc1ccc(S(N)(=O)=O)cc1 | 26.1 | 4.87 | 31.5 | 7.71 | 34.9 | 1.51 | 3.5 | 0.63 | 3.55 | 1.5 | 8.05 | 1.3 | 7 | -4.39 | 6.7 | -0.47 | 2.14 | 2.41 | 2.01 | 12.8
NC(=O)c1sc(-n2cnc3ccccc32)cc1OCc1ccccc1Br | 5.34 | 3.05 | 4.07 | 1.79 | 3.41 | 3.34 | 5.57 | -1.33 | 13 | 3.86 | 4.39 | 4.16 | 9.94 | 1.83 | 8.84 | 17.4 | 60.6 | 2.47 | 8.46 | 4.11
COc1cccc(-n2nc(C)c3c(N/N=C(\C)c4ccncc4)ncnc32)c1 | 2.57 | -1.2 | 0.69 | -2.28 | -0.38 | 3.18 | 2.67 | 0.67 | 2.24 | 1.27 | 0.79 | 2.73 | 3.95 | 0.6 | 4.15 | 0.54 | 3.61 | -0.39 | 0.32 | 1.37
